# In ChEMBL document CHEMBL4513216, “Probing the Open Global Health Chemical Diversity Library for Multistage-Active Starting Points for Next-Generation Antimalarials” (ACS Infect Dis, 2020):
# Out of some 65,000 compounds screened, about 2,100 (3.2%) showed an effect of 50% or more. The median lay at about -52%. The entries come from a sample that favours strong results as a whole.
# System: Plasmodium falciparum
# Assay: Screen against P. falciparum Asexual Blood Stage (ABS), at 5uM
# Format: functional, Dd2
# Conditions: tested at 5 uM
row,SMILES,INHIBITION [%]
1,Cc1ccc(OCc2occc2C(=O)N2CCCCC(N)C2)cc1 (configuration not stated),77.5
2,O[C@@]1(CNCCCNc2cccnc2)CCCN2CCCC[C@@H]21,-52.8
3,CC(CNC(=O)c1cc(Cl)ccc1I)N1CCCC1 (configuration not stated),71.1
4,COCCN(Cc1ccccc1Cl)c1nc(CCN)nc2ccccc12,89.5
5,CCn1cc(CN2CCCN(C(=O)Cc3ccc(C)nc3)CC2)cn1,-14.8
6,COc1ccccc1C1(NCc2c(C)nc3c(C)cccn23)CCCC1,89.2
7,Cc1cnn(CC2CCCN2Cc2nc(C)c3ccccc3n2)c1 (configuration not stated),78
8,Cc1ccc(CNCc2cccc3cn[nH]c23)c(OC2CCOC2)c1 (configuration not stated),78.7
9,CC(C)n1ncc2c1NC(=O)CC21C(=O)Nc2c(Cl)ccc(Cl)c21 (configuration not stated),83.5
10,CN(C)CCN1CCC2[C@@H]1CCN2Cc1ccc2c(c1)OCO2 (some centres not stated),72.5
11,CC1CN(CCc2ccncc2)CCO1 (configuration not stated),-107
12,Cc1nc(CN2CC[C@H]3[C@H]2CCN3c2ncccn2)cs1,-38
13,Cc1cc(-c2cnc(N3CCCC3)nc2C(C)C)on1,10.2
14,Cc1noc(C)c1CN1C[C@@H]2CN(C(=O)c3cnccn3)C[C@@H]2C1,-43.4
15,Cc1ccc(CN2CC[C@@H]3[C@@H]2CCN3C(=O)Cc2cccs2)o1,-34.3
16,Cc1cccc(CN2CCCC23CCNC3)n1 (configuration not stated),15.6
17,COc1cc(C2c3c(n[nH]c3C)N=C3COC(=O)C32)cc(Br)c1O (configuration not stated),91
18,CN1CCC2(CC1)C(=O)N(C)c1ccc(F)cc12,-95.4
19,O=S(=O)(NC1CCC12CCN(CC1CC1)CC2)c1ccccc1 (configuration not stated),71.2
20,O=C(C1CCOCC1)N1C[C@@H]2CC[C@H]1CN(Cc1ccncc1)C2,-111
21,c1cnc(N2CCO[C@H]3CN(CC4CC4)C[C@H]32)nc1,3.32
22,N#Cc1ccc(N2CCC(OC3CCOCC3)CC2)cc1Cl,-184
23,CS(=O)(=O)N[C@@H]1CN(Cc2ccncc2)C[C@@H]2CCCO[C@@H]21,-73
24,Cc1nc2c(c(NCc3cc4ccccc4s3)n1)CCNCC2,89.2
25,c1cncc(N2CCCC3(CCN(CCN4CCCC4)CC3)C2)c1,92
26,O=C(c1cc(F)cc(F)c1)N1C[C@H]2CNC[C@H]2C1,1.31

row,SMILES,INHIBITION [%]
1,CCN1CCN(c2ccc(F)cc2C(C)NCc2ccnn2C)CC1 (configuration not stated),76.3
2,CCN1c2ccc(-c3cncn3CCCn3ccnc3C)cc2CC1C (configuration not stated),86.6
3,CC(=O)N1CCC2(CC1)NC(=O)[C@H]1CN(Cc3cccnc3)C[C@H]12,-6.03
4,CN(C)Cc1cncc2c1CCN(CC(=O)N(C)C)C2,-114
5,CC(=O)N(c1ccc(C)cc1)c1nc(CN2CCCC(C)C2)cs1 (configuration not stated),83.2
6,O=C(N[C@H]1CN(Cc2cccs2)[C@@H]2CCCO[C@H]12)c1cccnc1,-57.9
7,Cc1occc1C(=O)N1CCN2C[C@H](Oc3cccnc3)C[C@H]2C1,-23.4
8,Cc1cnn(CC2CCCN2Cc2cn3ccsc3n2)c1 (configuration not stated),81.3
9,CSc1ccc(CNC2CCN(CCc3ccncc3)CC2)cc1,93
10,CC(C)(C)c1cc(CN2C[C@@H]3CC[C@H]2CN(Cc2ccccn2)C3)n[nH]1,74.1
11,CC(C)CN1C[C@@H]2C[C@H](C(=O)Nc3cccnc3)[C@H](C1)O2,-48.5
12,O=C1CO[C@@H]2CN(Cc3ccncc3)C[C@H]2N1Cc1ccncc1,-52.2
13,O=C(COc1cccc(F)c1)N1C[C@@H](O)[C@H](N2CCOCC2)C1,-17.5
14,CC(C)c1cc(N(C)Cc2cc(C3CC3)on2)n2nccc2n1,80.3
15,Cc1cccc(CN2CC[C@@H]3[C@@H]2CCN3C(=O)c2ccno2)n1,-100
16,COc1cccc(CNCc2ccccc2Cl)c1O,77
17,c1cc(-c2n[nH]cc2-c2ccnc(N3CCCC3)n2)ccn1,81.1
18,O=C(CN1C[C@@H]2CC[C@H]1CN(Cc1ccccn1)C2)Nc1ccccc1,83.6
19,CCC12CN3CC(CC)(CN(C1)C3c1[nH]c(=O)[nH]c(=O)c1C)C2=O (configuration not stated),-87.1
20,COCc1cncc2c1CCN(Cc1cccs1)C2,-1.55
21,O=C1CO[C@H]2CN(C3CCOCC3)C[C@H]2N1Cc1ccccn1,-104
22,CC(C)CN1CCCC1c1ccc(C(=O)Nc2cccnc2)s1 (configuration not stated),87.5
23,COCCNc1nc2c(c(NCc3cnc(C)c(C)c3)n1)CCNCC2,-67.4
24,CCn1cc(CN2CCCN(C(=O)Cc3cccs3)CC2)cn1,-85.9
25,COCCN1CCCC2(CCC(=O)N2Cc2cccnc2)C1 (configuration not stated),-66.3
26,CN(C)CCN(C)C(=O)Cc1ccc2c(c1)OCCO2,-12.9
